This note sets out measurements from paper PMC5700166.

Test in all cases: protein-binding microarray (PBM); PBM: ~300 nM protein, 6 mM HEPES pH 7.8, 80 mM KCl, 0.5 mM EDTA, 0.5 mM EGTA, 6% glycerol, 35 ng/ul poly-dIdC, 1% milk, 1 h, room temperature; Ap Aiptasia and Nv Nematostella (sea anemones) / Co Capsaspora / Aq Amphimedon (sponge) / Dm Drosophila / Hu human; RHD is the Rel homology domain; high values mean tight binding
What all share (conditions): dsDNA, one strand shown

For one experiment, the target named is T1, GST-Ap-NF-kB RHD (Exaiptasia pallida (Aiptasia), UniProt A0A913YAJ5 2-422).
T1 sequence: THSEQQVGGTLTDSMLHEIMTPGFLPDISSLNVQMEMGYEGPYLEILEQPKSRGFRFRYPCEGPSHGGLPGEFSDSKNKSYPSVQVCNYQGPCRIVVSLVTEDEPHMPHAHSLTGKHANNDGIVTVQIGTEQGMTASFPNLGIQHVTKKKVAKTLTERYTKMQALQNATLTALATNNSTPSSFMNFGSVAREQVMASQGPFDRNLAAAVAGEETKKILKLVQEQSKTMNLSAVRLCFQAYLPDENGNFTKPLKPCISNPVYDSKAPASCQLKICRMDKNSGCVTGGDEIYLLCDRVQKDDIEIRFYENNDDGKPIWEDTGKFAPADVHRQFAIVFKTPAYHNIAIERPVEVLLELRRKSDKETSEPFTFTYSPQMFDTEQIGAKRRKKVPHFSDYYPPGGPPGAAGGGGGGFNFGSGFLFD

The target in experiment [1] is T2, GST-Nv-NF-kB (Cys allele) (Nematostella vectensis, UniProt E5G601 2-411).
T2 sequence: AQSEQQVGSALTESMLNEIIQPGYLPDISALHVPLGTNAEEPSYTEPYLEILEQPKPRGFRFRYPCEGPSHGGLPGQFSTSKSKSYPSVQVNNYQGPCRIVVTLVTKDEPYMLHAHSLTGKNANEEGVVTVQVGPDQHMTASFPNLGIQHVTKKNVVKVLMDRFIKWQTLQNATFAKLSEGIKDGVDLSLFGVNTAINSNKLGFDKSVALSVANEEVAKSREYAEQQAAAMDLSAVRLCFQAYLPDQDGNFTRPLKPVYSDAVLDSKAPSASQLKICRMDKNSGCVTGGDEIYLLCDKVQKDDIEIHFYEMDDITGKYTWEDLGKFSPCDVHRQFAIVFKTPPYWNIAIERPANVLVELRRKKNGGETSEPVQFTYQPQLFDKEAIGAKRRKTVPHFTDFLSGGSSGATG

The target in the next experiment is T3, GST-Dm-Relish (Drosophila melanogaster, UniProt Q94527 99-473).
T3 sequence: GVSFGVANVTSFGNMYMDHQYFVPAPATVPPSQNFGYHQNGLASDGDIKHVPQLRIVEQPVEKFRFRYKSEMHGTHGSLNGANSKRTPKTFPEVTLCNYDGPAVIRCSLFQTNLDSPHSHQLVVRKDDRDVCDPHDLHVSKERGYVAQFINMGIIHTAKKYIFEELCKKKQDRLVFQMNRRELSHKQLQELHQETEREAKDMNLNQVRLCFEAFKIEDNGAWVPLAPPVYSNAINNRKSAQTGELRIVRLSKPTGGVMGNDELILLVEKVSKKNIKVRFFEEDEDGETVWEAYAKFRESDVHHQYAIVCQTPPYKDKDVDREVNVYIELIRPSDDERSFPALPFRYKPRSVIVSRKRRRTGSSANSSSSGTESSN

A further experiment has as its target T4, GST-Aq-NF-kB (Amphimedon queenslandica, UniProt A9Y5G7 2-389).
T4 sequence: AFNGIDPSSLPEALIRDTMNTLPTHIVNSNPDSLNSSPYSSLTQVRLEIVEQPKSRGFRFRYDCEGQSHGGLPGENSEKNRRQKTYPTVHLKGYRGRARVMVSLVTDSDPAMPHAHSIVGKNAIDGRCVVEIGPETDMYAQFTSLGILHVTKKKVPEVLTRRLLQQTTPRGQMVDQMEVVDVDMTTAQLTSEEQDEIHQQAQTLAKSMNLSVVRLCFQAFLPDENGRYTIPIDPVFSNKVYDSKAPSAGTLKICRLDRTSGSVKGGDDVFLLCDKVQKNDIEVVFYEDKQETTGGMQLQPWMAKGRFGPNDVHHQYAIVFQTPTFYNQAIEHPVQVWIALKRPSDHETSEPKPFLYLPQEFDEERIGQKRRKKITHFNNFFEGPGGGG

On to “CCGATTAACATCAAGGGCTTCCCTGATGTTAATCGGGTCTTGATTCGCTTGACGCTGCTG”, for which the binding signal with GST-Ap-NF-kB RHD stood at 1.53 z-score; in experiment [1] it was 1.82 z-score; with GST-Dm-Relish, 7.18 z-score; in the experiment with GST-Aq-NF-kB it was 3.85 z-score.
The corresponding values for “CCGATTAACATCAGGAATAACCCTGATGTTAATCGGGTCTTGATTCGCTTGACGCTGCTG” are 1.87 z-score, 2.62 z-score, 3.23 z-score and 5.81 z-score.
On the same counts, the results for “CCGATTAACATCAAGGGCATTCCTGATGTTAATCGGGTCTTGATTCGCTTGACGCTGCTG” are 1.84 z-score, 1 z-score, 2.4 z-score and 3.02 z-score.
Take “CCGATTAACATCAGGAGTTTACCTGATGTTAATCGGGTCTTGATTCGCTTGACGCTGCTG”: the binding signal stood at 1.12 z-score in the experiment with GST-Ap-NF-kB RHD, 1.18 z-score in experiment [1], 3.24 z-score with GST-Dm-Relish and 2.87 z-score with GST-Aq-NF-kB.
The corresponding values for “CCGATTAACATCAATGGGTTTTCTGATGTTAATCGGGTCTTGATTCGCTTGACGCTGCTG” are 1.73 z-score, 1.21 z-score, 2.88 z-score and 1.85 z-score.
The corresponding values for “CCGATTAACATCAAGGGTTTTCCTGATGTTAATCGGGTCTTGATTCGCTTGACGCTGCTG” are 3.57 z-score, 3.39 z-score, 4.7 z-score and 5.2 z-score.
